Data: PubChem BioAssay (NCI)
The panel holds about 79,000 compounds, 15% with a hit somewhere; the sample as a whole holds those more often. The source made the active and inactive calls. Rule as the data show it: active = growth inhibition above about 70%; inactive = the rest.

Experiments:
[1] = NCI Yeast Anticancer Drug Screen. Data for the rad50 strain (AID 155);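 also: 0% = growth of vehicle-only cultures of the same strain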; conditions: S. cerevisiae rad50 strain growth inhibition, active compounds read high
In short: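 A DNA repair-deficient yeast mutant serves as the test organism; compound-induced growth inhibition is calculated against vehicle-treated cells.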

[2] = NCI Yeast Anticancer Drug Screen. Data for the mec2-1 strain (AID 157); conditions: S. cerevisiae mec2-1 strain, active compounds read high
In short: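 Mutant yeast (mec2-1) grown with compound; growth inhibition relative to vehicle control reported.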

[3] = NCI Yeast Anticancer Drug Screen. Data for the sgs1 mgt1 strain (AID 161);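 also: 0% = growth of cultures given vehicle only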; conditions: S. cerevisiae sgs1 mgt1 strain, active compounds read high
In short: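 Yeast cells carrying a defined DNA-repair defect were exposed to test compounds. Growth inhibition was measured relative to vehicle-treated controls.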

[4] = NCI Yeast Anticancer Drug Screen. Data for the cln2 rad14 strain (AID 165);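 also: 0% = growth equal to vehicle treated cultures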; conditions: S. cerevisiae cln2 rad14 strain, active compounds read high
In short: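 Readout is yeast growth inhibition versus vehicle-treated controls, using a strain with cln2 and rad14 alterations exposed to compound.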

[5] = NCI Yeast Anticancer Drug Screen. Data for the bub3 strain (AID 167); conditions: S. cerevisiae bub3 mutant strain, active compounds read high
In short: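 Inhibition values come from growth of compound-treated mutant yeast normalised to vehicle-treated controls.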

[6] = NCI Yeast Anticancer Drug Screen. Data for the mlh1 rad18 strain (AID 175); conditions: S. cerevisiae mlh1 rad18 strain growth inhibition, active compounds read high
In short: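 Genetically defined yeast (DNA repair-deficient) exposed to compounds; growth inhibition determined relative to vehicle.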

[7] = at 5.0 µM (retest, dose inferred, filed as 0.5)
[8] = at 50.0 µM (retest, dose inferred, filed as 5.0)

Measured: growth inhibition

c1ccc(CCN(Cc2nc3ccccc3[nH]2)Cc2nc3ccccc3[nH]2)cc1
active: [1]; [8] 90% | [1]; at 50.0 µM 94.7% | [2]; [8] 92% | [2]; at 50.0 µM 93.2% | [3]; [8] 90% | [3]; at 50.0 µM 96% | [4]; [8] 93% | [4]; at 50.0 µM 82.6% | [5]; [8] 95% | [5]; at 50.0 µM 89.2% | [6]; [8] 91% | [6]; at 50.0 µM 95.5%
inactive: [1]; [7] 3% | [2]; [7] -3% | [3]; [7] -3% | [4]; [7] -12% | [5]; [7] 0% | [6]; [7] -3%

CCCCCC/C=C/C#CCCCCCCCC(=O)O
inactive: [1]; [7] 30% | [1]; [8] 15% | [1]; at 50.0 µM 5.5% | [2]; [7] 21% | [2]; [8] 11% | [2]; at 50.0 µM 9.2% | [3]; [7] 33% | [3]; [8] 37% | [3]; at 50.0 µM 14% | [4]; [7] 17% | [4]; [8] 16% | [4]; at 50.0 µM 11.8% | [5]; [7] 19% | [5]; [8] 3% | [5]; at 50.0 µM 17.3% | [6]; [7] 57% | [6]; [8] 44% | [6]; at 50.0 µM -88.8%

COC(=O)c1c(COC(=O)NC(C)C)c2n(c1C)CS(=O)(=O)C2
inactive: [1]; [7] -38% | [1]; [8] -8% | [2]; [7] 3% | [2]; [8] 5% | [3]; [7] -3% | [3]; [8] 31% | [4]; [7] -6% | [4]; [8] -20% | [5]; [7] -18% | [5]; [8] 3% | [6]; [7] -35% | [6]; [8] -32%
active: [1]; at 50.0 µM 97.3% | [2]; at 50.0 µM 98.5% | [3]; at 50.0 µM 98.4% | [4]; at 50.0 µM 98% | [5]; at 50.0 µM 97% | [6]; at 50.0 µM 97.7%

O=C1C=CC(=O)c2c1cc1ccccc1c2O
active: [1]; [8] 97% | [2]; [8] 99% | [3]; [8] 98% | [5]; [8] 96% | [6]; [8] 97%
inactive: [1]; [7] 19% | [1]; at 50.0 µM 4.45% | [2]; [7] 15% | [2]; at 50.0 µM -10.8% | [3]; [7] 6% | [3]; at 50.0 µM 1.4% | [4]; [7] 6% | [4]; [8] 44% | [4]; at 50.0 µM 27.4% | [5]; [7] 22% | [5]; at 50.0 µM -5.75% | [6]; [7] 19% | [6]; at 50.0 µM 30.6%

O=S(=O)(CC(Br)Br)c1ccccc1
inactive: [1]; [7] 13% | [2]; [7] 18% | [3]; [7] 3% | [3]; at 50.0 µM 41% | [4]; [7] 7% | [5]; [7] 34% | [6]; [7] 11% | [6]; at 50.0 µM 30.9%
active: [1]; [8] 99% | [1]; at 50.0 µM 99.5% | [2]; [8] 100% | [2]; at 50.0 µM 98.5% | [3]; [8] 99% | [4]; [8] 99% | [4]; at 50.0 µM 74.8% | [5]; [8] 99% | [5]; at 50.0 µM 99.5% | [6]; [8] 99%

N#C/C(=C/c1cc(I)cc(I)c1O)C(N)=O
inactive: [1]; [7] 42% | [2]; [7] 39% | [2]; at 50.0 µM 58.6% | [3]; [7] 69% | [4]; [7] 41% | [4]; at 50.0 µM 61.2% | [5]; [7] 44% | [6]; [7] 66%
active: [1]; [8] 87% | [1]; at 50.0 µM 79.8% | [2]; [8] 92% | [3]; [8] 97% | [3]; at 50.0 µM 78.8% | [4]; [8] 90% | [5]; [8] 96% | [5]; at 50.0 µM 80.2% | [6]; [8] 97% | [6]; at 50.0 µM 71.2%

NSc1ccc(N)s1
active: [5]; at 50.0 µM 87.7%
inactive: [1]; [7] -1% | [1]; [8] 11% | [1]; at 50.0 µM 37% | [2]; [7] 6% | [2]; [8] 12% | [2]; at 50.0 µM 28.9% | [3]; [7] 1% | [3]; [8] 13% | [3]; at 50.0 µM 50.6% | [4]; [7] -7% | [4]; [8] 6% | [4]; at 50.0 µM 36.9% | [5]; [7] -3% | [5]; [8] 14% | [6]; [7] -1% | [6]; [8] 12% | [6]; at 50.0 µM 58.6%

Cc1cc(C)nc(NS(=O)(=O)c2ccc(Nc3nc(-c4cccc([N+](=O)[O-])c4)cs3)cc2)n1
active: [1]; [8] 99% | [2]; [8] 99% | [3]; [8] 99% | [4]; [8] 98% | [5]; [8] 99% | [5]; at 50.0 µM 75.2% | [6]; [8] 99%
inactive: [1]; [7] 14% | [1]; at 50.0 µM 23.1% | [2]; [7] -1% | [2]; at 50.0 µM 30.5% | [3]; [7] 7% | [3]; at 50.0 µM 47.6% | [4]; [7] -26% | [4]; at 50.0 µM 51.9% | [5]; [7] 34% | [6]; [7] 5% | [6]; at 50.0 µM 53%

CCCCCCC1CCC(CCCCCCCC(=O)N2CCN(C)CC2)C(C/C=C/CCCCCCCC(=O)N2CCN(C)CC2)C1CCCCC (stereo not drawn)
inactive: [1]; [7] 3% | [2]; [7] -1% | [3]; [7] 1% | [4]; [7] -1% | [5]; [7] 4% | [6]; [7] 6%
active: [1]; [8] 93% | [1]; at 50.0 µM 98.8% | [2]; [8] 75% | [2]; at 50.0 µM 99.3% | [3]; [8] 70% | [3]; at 50.0 µM 99.3% | [4]; [8] 84% | [4]; at 50.0 µM 92.6% | [5]; [8] 90% | [5]; at 50.0 µM 98.7% | [6]; [8] 95% | [6]; at 50.0 µM 98.9%

Cc1ccc(/C=N/NS(=O)(=O)c2ccccc2)c(C)c1
inactive: [1]; [7] -27% | [1]; [8] 25% | [1]; at 50.0 µM 30.6% | [2]; [7] -10% | [2]; [8] 1% | [2]; at 50.0 µM 18.9% | [3]; [7] 1% | [3]; [8] 15% | [3]; at 50.0 µM 15% | [4]; [7] -23% | [4]; [8] 42% | [4]; at 50.0 µM -25.8% | [5]; [7] 3% | [5]; [8] 41% | [5]; at 50.0 µM 11.1% | [6]; [7] -11% | [6]; [8] 46% | [6]; at 50.0 µM 36.9%

CC(=O)OCC1OC(c2cccc3c2c2ccccc2n3S(=O)(=O)c2ccccc2)C(O)C1O (stereo not drawn)
inactive: [1]; [7] 1% | [1]; at 50.0 µM 17.4% | [2]; [7] 1% | [2]; at 50.0 µM -0.7% | [3]; [7] -1% | [3]; at 50.0 µM 7.15% | [4]; [7] 2% | [4]; at 50.0 µM 1.25% | [5]; [7] 0% | [5]; at 50.0 µM 7.8% | [6]; [7] 1% | [6]; at 50.0 µM 37.9%
active: [1]; [8] 93% | [2]; [8] 97% | [3]; [8] 97% | [4]; [8] 98% | [5]; [8] 98% | [6]; [8] 98%
